Results on 28 compounds are retold here after PubChem BioAssay (NCI).

The structures appear in SMILES notation. This is part of a sample that, as a whole, favours compounds with a hit. Of some 83,000 tested, about 20% had one in any assay.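 Note: values are percent growth. 100 is the growth of untreated cells, values between 100 and 0 indicate rising inhibition; between -100 and 0 indicates cell death.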 Values without a mark were called inactive. Active and inactive are the calls of the source. Rule for the calls: active = growth percent below 10; inactive = the rest.

Common to all, as to assay: NCI-60 one-dose screen, 48 h (100 = growth as untreated, 0 = no growth, -100 = all killed)
Assay [1] concerns T-47D breast. Particulars: 10 µM.
The test system of assay [2] is BT-549 breast. Particulars: 10 µM unless noted.
The subject of assay [3] is MDA-MB-435 melanoma. The conditions noted are these: 10 µM unless noted.
Assay [4] deals with SW-620 colon. The conditions noted are these: 10 µM unless noted.
Assay [5] relates to MCF7 breast. Particulars: 10 µM unless noted.
Assay [6] has as its system HCT-116 colon. Particulars: 10 µM unless noted.
Assay [7] deals with KM12 colon. Particulars: 10 µM unless noted.
The test system of assay [8] is HCC-2998 colon. The conditions noted are these: 10 µM unless noted.

Take `COc1cccc(C2CC(=O)Nc3cc4c(cc32)CCC4)c1OC` (centres undefined): the growth in assay [1] was 57.1%; in assay [2], 62.3%; in assay [3] it was -56.5% (active); in assay [4], 29.3%; in assay [5], 29.3%; in assay [6], 57.7%. Moreover, in assay [7], the growth was 28.5%.

For `COC(=O)CCC(=O)c1ccccc1`, the growth in assay [1] is 102%; in assay [2], 107%; in assay [3], 96.9%; in assay [4], 106%; in assay [5] it was 96.1%; in assay [6], 108%. Besides, in assay [7], the growth is 110%.

As for `CCOc1ccc(/C=N\N2CCCCCC2)cc1OCC`, the growth in assay [1] was 99.1%; in assay [2], 96.2%; in assay [3], 53.2%; in assay [4] it was 114%; in assay [5] it was 96%; in assay [6] it was 99.5%. In assay [7], the growth is 103%.

On to `O=C1c2ccccc2-c2nnc(-c3ccc(Br)cc3)cc21`, for which the growth is 52.7% in assay [1]; 71.5% in assay [2]; -69.1% (active) in assay [3]; 73.3% in assay [4]; 14.8% in assay [5]; 1.98% (active) in assay [6]. In assay [7], the growth was 64%.

As to `COc1ccc(-c2c3c(N)c4c(nc3nc3c2c(C)nn3-c2ccccc2)CCCCC4)cc1`, the growth is 61.2% in assay [1]; 80.9% in assay [2]; 78.8% in assay [3]; 83.5% in assay [4]; 62.8% in assay [5]; 86.6% in assay [8]. Moreover, the growth in assay [7] is 84.2%.

With `Cc1nc(NN)c([N+](=O)[O-])c(NN)n1`, the growth in assay [1] is 103%; in assay [2] it was 107%; in assay [3], 104%; in assay [4], 104%; in assay [5], 98.7%; in assay [6], 99.2%. The growth in assay [7] is 104%.

As for `N#CC1=C(N)Oc2cc(N)ccc2C1c1ccc(F)cc1` (centres undefined), the growth in assay [1] is 96.6%; in assay [2] it was 69.2%; in assay [3] it was -21.9% (active); in assay [4], 46.8%; in assay [5], 64.1%; in assay [6], 78.4%. For the same compound, the growth in assay [7] was 49.7%.

With `ONc1nc(NO)c2[nH]cnc2n1`, the growth is 53.5% in assay [1]; 77.4% in assay [2]; 75.7% in assay [3]; 55% in assay [4]; 90.2% in assay [5]; 121% in assay [8]. Moreover, the growth in assay [7] is 110%.

`Cc1nc(NC(=O)COc2cccc(/C=C3\COc4ccccc4C3=O)c2)sc1C`: the growth was 53.2% in assay [1]; -68.5% (active) in assay [2]; -44.5% (active) in assay [3]; -100% (active) in assay [4]; -58.7% (active) in assay [5]; -88.4% (active) in assay [6]. Further, the growth in assay [7] was -92.4% (active).

For the compound `Cc1c(C)n(CC(O)CNC2CCCCC2C)c2ccccc12` (centres undefined), the growth in assay [1] is -10.5% (active); in assay [2], -94.3% (active); in assay [3], -67.9% (active); in assay [4], -77% (active); in assay [5], -23.4% (active); in assay [6], -81.9% (active). Besides, in assay [7], the growth is -77.9% (active).

For `Cc1nc2nc(C(F)(F)F)[nH]c2nc1C`, the growth in assay [1] was 104%; in assay [2], 100%; in assay [3], 112%; in assay [4], 114%; in assay [5], 95.2%; in assay [6] it was 101%. For the same compound, the growth in assay [7] was 105%.

Consider `CC(=O)N(CC(O)CO)c1c(I)c(C(=O)NCCO)c(I)c(C(=O)NCC(O)CO)c1I` (centres undefined), for which the growth in assay [1] is 101%; in assay [2], 94.3%; in assay [3], 105%; in assay [4], 109%; in assay [5], 104%; in assay [6] it was 97%. Moreover, the growth in assay [7] was 103%.

With `CCC(=O)Nc1nnc(Cc2ccc(OC)c(OC)c2)s1`, the growth in assay [1] is -18.7% (active); in assay [2], -66.8% (active); in assay [3], -52% (active); in assay [4] it was 33.8%; in assay [5], 15.1%; in assay [6], -68.2% (active). Also, in assay [7], the growth was 36.3%.

As to `COc1cccc(-c2ccc3c(c2)C2CCN(Cc4ccccc4)C3C2)c1` (centres undefined), the growth in assay [1] is 76.3%; in assay [2] it was 64.2%; in assay [3], 9.08% (active); in assay [4] it was 53.6%; in assay [5], 60.1%; in assay [8], 83.5%. Moreover, the growth in assay [7] is 56.7%.

As for `COC(=O)C1C2CC3c4[nH]c5cc(OC)ccc5c4CCN3CC2CC(OC2CCCCO2)C1OC` (centres undefined), the growth is 108% in assay [1]; 97.2% in assay [2]; 101% in assay [3]; 100% in assay [4]; 95.8% in assay [5]; 103% in assay [6]. Also, in assay [7], the growth was 105%.

On to `O=C(Nc1nc2ccccc2[nH]1)C(=O)Nc1nc2ccccc2[nH]1`, for which the growth was 95.4% in assay [1]; 108% in assay [2]; 101% in assay [3]; 102% in assay [4]; 83.9% in assay [5]; 107% in assay [8]. Also, the growth in assay [7] is 101%.

As for `CC(=O)c1cc(C)c(OC(=O)c2ccccc2)c(C)c1`, the growth was 74.9% in assay [1]; 97.6% in assay [2]; 95.2% in assay [3]; 103% in assay [4]; 105% in assay [5]; 100% in assay [8]. In addition, the growth in assay [7] was 104%.

Consider `Cc1nc(-c2ccccc2)cc2c(O)c(C(=O)N/N=C/Cc3ccccc3)[nH]c(=O)c12`, for which the growth in assay [1] was 104%; in assay [2] it was 105%; in assay [3], 118%; in assay [4], 107%; in assay [5] it was 98.5%; in assay [8], 95.4%. Besides, the growth in assay [7] is 115%.

For the compound `COc1cc(C(=O)N(C(C)C)C2CCCCC2)cc(OC)c1OC`, the growth is 107% in assay [1]; 143% in assay [2]; 107% in assay [3]; 107% in assay [4]; 86.2% in assay [5]; 122% in assay [6]. Moreover, the growth in assay [7] was 102%.

As for `Oc1ccc2ccccc2c1C1NN=C(c2ccccc2)S1` (centres undefined), the growth in assay [1] is 20.7%; in assay [2] it was 19.5%; in assay [3], 29.4%; in assay [4] it was 40.4%; in assay [5] it was 17.2%; in assay [6], 16%. In addition, the growth in assay [7] is 23.3%.

As to `COc1cc2nc(N3CCC[C@H](NC4=CC(=O)c5ccccc5C4=O)C3)nc(N)c2cc1OC`, the growth in assay [1] was -56.2% (active); in assay [2], 105%; in assay [3], -96.1% (active); in assay [4] it was -45.1% (active); in assay [5] it was -77.3% (active); in assay [8], 92.9%. Moreover, in assay [7], the growth is -39.2% (active).

Turning to `O=C1OCC2=C1C(c1ccc3c(c1)OCO3)CC(=O)N2c1cccc(Cl)c1` (centres undefined), the growth in assay [1] was 103%; in assay [2] it was 126%; in assay [3] it was 100%; in assay [4] it was 105%; in assay [5], 86.7%; in assay [6], 114%. The growth in assay [7] is 101%.

For `Cc1nc2cc(Nc3nc(Cl)nc(Nc4ccc(F)cc4)n3)ccc2n1Cc1ccccc1`, the growth in assay [1] is 57%; in assay [2], 90.6%; in assay [3], 95.6%; in assay [4], 84.8%; in assay [5], 61.5%; in assay [8], 94.5%. In addition, the growth in assay [7] was 69.2%.

With `O=C(COc1ccc(/C=C2\CSc3ccccc3C2=O)cc1)c1ccc(Cl)cc1`, the growth in assay [1] is 94.8%; in assay [2] it was 110%; in assay [3] it was 95.6%; in assay [4], 115%; in assay [5], 114%; in assay [6], 94.1%. In addition, the growth in assay [7] was 106%.

As to `COc1cccc(C2CC(=O)Nc3cc4c(cc32)OCO4)c1OC` (centres undefined), the growth in assay [1] is 87.5%; in assay [2] it was 101%; in assay [3] it was 97%; in assay [4] it was 105%; in assay [5], 94.8%; in assay [7], 91.6%.

For `Cc1ccc(-c2c3c(N)c4c(nc3nc3c2c(C)nn3-c2ccccc2)CCCC4)cc1`, the growth in assay [1] is 92.6%; in assay [2], 109%; in assay [3], 96.4%; in assay [4] it was 97.1%; in assay [6], 90.2%; in assay [8], 107%. Also, the growth in assay [7] was 105%.

Take `COc1ccc(/C=C(\C#N)c2ccc(OC)cc2)cc1`: the growth was 47.4% in assay [1]; 95% in assay [2]; 2.31% (active) in assay [3]; 38.6% in assay [4]; 36.8% in assay [5]; 28.4% in assay [7].

With `Cc1nc2cc(Nc3nc(N4CCOCC4)nc(N4CCN(C)CC4)n3)ccc2n1Cc1ccccc1`, the growth in assay [1] is 99.6%; in assay [2], 103%; in assay [3], 100%; in assay [4], 104%; in assay [5], 98.8%; in assay [8] it was 113%. The growth in assay [7] was 115%.
